Measured values from the supplement of paper PMC8291772.
± gives the standard error. In all, about 1,300 sequences were measured (“fluorescence a.u.”: median about 420, highest 2% from about 1,100 on). The sample as a whole holds a higher share of the highest values than the screen did.

target: terminal deoxynucleotidyl transferase (calf thymus) (UniProt P06526); test: TdT poly-dT extension signal (Cy3 hybridisation fluorescence, uncapped minus capped) (fluorescence a.u.); higher = more efficient initiation of TdT extension; settings: initiator chemistry: 2'-O-methyl-RNA, free 3'-OH (5'-tethered via HEG linker)
Method: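 All mono- to pentamer 2'-O-methyl-RNA initiators were made by photolithographic in situ synthesis (3'-NPPOC amidites, reverse direction, free 3'-OH) on glass on a hexaethylene glycol linker. Each was made in uncapped and DMTr-dT-capped versions, about 11 replicates each. Arrays were extended with calf thymus TdT (0.2 U/uL), 100 uM dTTP and 0.25 mM CoCl2 for 120 min at 37 C, hybridised with an rA18-Cy3 probe and scanned at 532 nm. The value is the mean uncapped minus the mean capped signal. IDs are written 3'->5' and are reversed to 5'->3'; all nucleotides are 2'-OMe.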

terminal deoxynucleotidyl transferase (calf thymus), sequence (P06526 whole entry): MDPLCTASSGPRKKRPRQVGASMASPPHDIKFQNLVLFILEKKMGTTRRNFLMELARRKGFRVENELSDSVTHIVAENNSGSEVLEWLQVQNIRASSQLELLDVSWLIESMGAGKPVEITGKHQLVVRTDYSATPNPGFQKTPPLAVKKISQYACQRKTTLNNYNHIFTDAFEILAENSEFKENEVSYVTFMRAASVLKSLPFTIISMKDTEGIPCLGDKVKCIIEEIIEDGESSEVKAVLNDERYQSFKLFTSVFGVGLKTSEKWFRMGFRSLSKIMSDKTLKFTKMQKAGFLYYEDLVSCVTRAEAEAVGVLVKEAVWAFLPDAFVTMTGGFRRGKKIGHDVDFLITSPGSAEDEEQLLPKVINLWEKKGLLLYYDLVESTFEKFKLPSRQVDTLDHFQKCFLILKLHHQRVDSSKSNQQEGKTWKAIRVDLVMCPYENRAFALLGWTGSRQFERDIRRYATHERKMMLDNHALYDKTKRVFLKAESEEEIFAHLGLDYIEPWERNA

Sequence | TdT poly-dT extension signal
AUCAG | 458 ± 47
CAAGC | 1300 ± 67
AUUGG | 176 ± 11
CAAGA | 858 ± 93
AAAGU | 535 ± 51
CAGCU | 361 ± 26
AACUA | 675 ± 34
UCACC | 396 ± 31
GUUG | 156 ± 11
AUCAC | 729 ± 63
UCGAU | 402 ± 31
AGUGG | 280 ± 18
CAUU | 293 ± 19
UUCGA | 389 ± 32
CCAAC | 725 ± 53
CGUG | 298 ± 26
CAAG | 600 ± 36
ACAAA | 1170 ± 100
CGGUU | 300 ± 22
GCCG | 192 ± 16
AAAGC | 1270 ± 67
UCGC | 1140 ± 90
GAUA | 432 ± 34
AGAG | 491 ± 39
AAAAA | 1140 ± 80
GAGGG | 362 ± 32

Sequence | TdT poly-dT extension signal
AUGUG | 141 ± 13
UCGCU | 401 ± 25
UAAAG | 531 ± 53
GGGC | 1320 ± 130
GCGC | 946 ± 73
CAGUC | 521 ± 42
GAAAG | 560 ± 51
CGCUG | 264 ± 25
AAUGC | 1140 ± 77
UCACG | 290 ± 31
GGGCA | 291 ± 26
UACGC | 1190 ± 92
UCCGC | 1090 ± 36
GACUU | 318 ± 22
AGUU | 341 ± 23
CUGUC | 440 ± 40
UUAC | 418 ± 28
CUCCG | 194 ± 14
CCUGG | 221 ± 18
UUGG | 177 ± 12
AAAAG | 572 ± 40
AAUUU | 252 ± 27
ACCUA | 571 ± 34
ACAA | 1060 ± 140
ACCAC | 681 ± 58
UUUAA | 472 ± 39

Sequence | TdT poly-dT extension signal
CGAGC | 1020 ± 61
UCAUU | 329 ± 26
CCUUC | 341 ± 33
UACG | 231 ± 24
AGUGC | 1230 ± 130
AUACG | 244 ± 16
CCACC | 410 ± 37
UCAGG | 384 ± 36
AGGAU | 433 ± 28
UAGGG | 313 ± 21
AAUAC | 583 ± 71
UGCGG | 324 ± 29
GAGGC | 1040 ± 84
UGAAA | 894 ± 54
CAAAU | 657 ± 54
UCGG | 302 ± 31
GGGGG | 472 ± 39
GGCAU | 577 ± 48
CAUG | 261 ± 26
UAAGG | 350 ± 28
AAAA | 1010 ± 74
CACGG | 422 ± 55
AAUAA | 788 ± 62
CCUAG | 353 ± 33
CGCCG | 324 ± 46
AAUGA | 403 ± 20

Sequence | TdT poly-dT extension signal
GAAUU | 321 ± 24
CCAG | 470 ± 39
AUAGG | 266 ± 22
UGGU | 453 ± 25
AGAGA | 827 ± 77
AGUG | 231 ± 23
GGUGU | 484 ± 37
GACA | 349 ± 28
UUUCU | 226 ± 34
UUCGU | 500 ± 42
UGGA | 586 ± 52
CAUGU | 374 ± 35
UAAAA | 1190 ± 120
CAAA | 1010 ± 77
CAGUA | 544 ± 58
UCGCA | 463 ± 31
AGAGC | 1140 ± 83
GCGGG | 285 ± 16
GACGC | 1120 ± 110
UUAGG | 271 ± 26
AGGGC | 1120 ± 71
GAUUA | 366 ± 28
UCGGU | 469 ± 22
UUUCA | 224 ± 24
UUCAU | 442 ± 20
AAGG | 383 ± 41

Sequence | TdT poly-dT extension signal
GAAA | 879 ± 110
GCAAC | 935 ± 81
AACUU | 369 ± 22
UUAUA | 375 ± 34
CGGAG | 465 ± 66
CCCGC | 1200 ± 97
AGCGA | 556 ± 38
GUAAC | 558 ± 40
CAGC | 1170 ± 110
UAAA | 764 ± 51
CCUA | 528 ± 39
GGUC | 489 ± 33
CACAU | 469 ± 23
CGUGC | 1220 ± 81
UGUG | 149 ± 15
GGAGC | 1340 ± 130
CAAGG | 388 ± 18
CGUGA | 389 ± 45
CCGGC | 929 ± 50
CAGU | 512 ± 30
UCAGC | 1040 ± 72
AUUCC | 377 ± 21
AACCG | 293 ± 26
GUGAA | 729 ± 86
CAUGC | 1140 ± 140
GAAAA | 1340 ± 160

Sequence | TdT poly-dT extension signal
UUCG | 159 ± 17
GGCUU | 336 ± 21
CUAUA | 436 ± 37
CGUCA | 307 ± 18
CAGGC | 1060 ± 81
UAGU | 371 ± 23
AUUAU | 330 ± 49
CUCUU | 266 ± 14
CAACA | 373 ± 34
AACAG | 567 ± 34
GGUGC | 1450 ± 72
CCAGA | 833 ± 99
GGAC | 724 ± 120
UUGCU | 326 ± 35
GUAUG | 157 ± 12
GGCUG | 287 ± 31
CCUU | 343 ± 26
GCGCA | 351 ± 19
ACAAG | 613 ± 60
CAGGU | 493 ± 28
GCCGG | 264 ± 21
GCAA | 841 ± 41
GGAG | 374 ± 20
CGGCU | 341 ± 24
GAAGC | 1060 ± 81
AAAG | 538 ± 32

Sequence | TdT poly-dT extension signal
GCGGA | 554 ± 28
AAGGC | 1170 ± 40
AAUG | 175 ± 23
AAAU | 568 ± 46
ACAGA | 899 ± 79
GGUG | 210 ± 18
AAUUA | 354 ± 22
CAAAG | 703 ± 58
GCGAA | 1000 ± 120
AGAA | 990 ± 120
CAAAA | 1140 ± 66
UCUG | 199 ± 16
GUCUA | 477 ± 45
ACUCG | 256 ± 14
CUUAC | 422 ± 38
GUAAU | 383 ± 30
UCAGA | 821 ± 37
UAAGC | 1190 ± 89
UGUGC | 1360 ± 95
CGUUU | 232 ± 14
CAGCA | 560 ± 60
GAAAC | 1000 ± 140
GGUAG | 272 ± 28
UAAG | 401 ± 44
AAGAU | 506 ± 39
CGCU | 427 ± 65

Sequence | TdT poly-dT extension signal
GCUUG | 230 ± 30
CCCG | 312 ± 43
UUUAC | 399 ± 22
GGCGG | 310 ± 26
GAACG | 310 ± 29
CCCCG | 227 ± 18
CGAU | 429 ± 24
AACUC | 504 ± 22
CCAA | 1060 ± 95
AUUC | 339 ± 23
GGGCG | 330 ± 32
UCGA | 592 ± 34
AGGAG | 436 ± 25
CUAGC | 785 ± 76
CUCGU | 483 ± 44
AACGA | 620 ± 72
UUCGC | 1170 ± 79
GGCUA | 621 ± 50
GCAAA | 1260 ± 170
CGUAC | 482 ± 33
CGUAU | 326 ± 32
CCAGC | 1240 ± 140
GCCAA | 696 ± 70
ACCAG | 559 ± 61
CACUG | 276 ± 22
AAUGG | 219 ± 18

Sequence | TdT poly-dT extension signal
UGUGA | 362 ± 29
CCCAU | 552 ± 28
CAUGG | 217 ± 15
CCCCC | 425 ± 34
CCGCG | 351 ± 19
ACAUC | 447 ± 23
CUCC | 396 ± 35
GCCAG | 491 ± 83
GCAG | 492 ± 30
CCAAA | 1170 ± 64
UGCAA | 770 ± 77
CGGGC | 1070 ± 81
CUCAG | 488 ± 37
GGUA | 376 ± 23
CACA | 425 ± 22
GUCUG | 218 ± 15
UAACA | 312 ± 21
GACCA | 345 ± 31
